Results from article PMC4336329 (PLoS ONE, 2015).
Out of some 310,000 compounds screened, about 14,000 (4.5%) showed an effect of 50% or more. Effects have a minus sign here. The sample holds strong results, similar compounds and a random draw of the others, so the mix is not that of the screen.

biological target: human ether-à-go-go-related gene (hERG) potassium channel (human, UniProt Q12809); assay: primary screen, population patch clamp on CHO cells stably expressing hERG; higher = less effect of the substance
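Also: peak tail current of the secondary pulse compared with the same well before compound.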

human ether-à-go-go-related gene (hERG) potassium channel, sequence (Q12809 whole entry, looked up): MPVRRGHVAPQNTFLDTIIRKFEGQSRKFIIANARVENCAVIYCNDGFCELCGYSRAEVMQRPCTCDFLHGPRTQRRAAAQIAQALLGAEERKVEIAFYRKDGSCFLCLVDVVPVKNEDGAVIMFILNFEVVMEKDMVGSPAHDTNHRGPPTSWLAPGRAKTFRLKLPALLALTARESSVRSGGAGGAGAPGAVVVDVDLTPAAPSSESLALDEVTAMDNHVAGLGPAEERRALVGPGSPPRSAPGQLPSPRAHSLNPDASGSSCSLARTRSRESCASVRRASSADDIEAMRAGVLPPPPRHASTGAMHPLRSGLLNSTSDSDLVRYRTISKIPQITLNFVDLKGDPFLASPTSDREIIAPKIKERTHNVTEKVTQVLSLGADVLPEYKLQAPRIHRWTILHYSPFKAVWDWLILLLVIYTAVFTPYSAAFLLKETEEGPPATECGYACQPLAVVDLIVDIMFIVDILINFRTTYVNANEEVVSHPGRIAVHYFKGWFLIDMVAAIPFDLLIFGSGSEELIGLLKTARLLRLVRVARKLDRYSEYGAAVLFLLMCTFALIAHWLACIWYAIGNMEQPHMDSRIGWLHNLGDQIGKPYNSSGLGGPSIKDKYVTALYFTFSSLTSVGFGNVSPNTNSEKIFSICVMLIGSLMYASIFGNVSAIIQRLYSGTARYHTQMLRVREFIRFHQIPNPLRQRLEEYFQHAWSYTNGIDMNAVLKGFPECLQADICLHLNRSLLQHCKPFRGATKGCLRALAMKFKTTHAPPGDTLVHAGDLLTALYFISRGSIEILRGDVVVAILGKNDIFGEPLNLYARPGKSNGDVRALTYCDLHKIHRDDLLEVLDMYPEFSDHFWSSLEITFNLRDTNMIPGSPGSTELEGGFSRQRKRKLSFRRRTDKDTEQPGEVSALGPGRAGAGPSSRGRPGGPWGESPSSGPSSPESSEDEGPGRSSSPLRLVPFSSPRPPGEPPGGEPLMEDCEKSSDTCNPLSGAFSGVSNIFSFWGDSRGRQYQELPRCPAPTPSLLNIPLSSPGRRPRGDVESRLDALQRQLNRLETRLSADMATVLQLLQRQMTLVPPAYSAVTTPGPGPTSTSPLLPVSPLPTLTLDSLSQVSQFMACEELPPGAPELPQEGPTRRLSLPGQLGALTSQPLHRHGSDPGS

SMILES	hERG current change (%, negative = inhibition) at 10uM
CC(=O)NCCc1nc2cc(NC(=O)c3ccc(F)cc3)ccc2n1C	9.6%
O=C1c2ccccc2C(=O)N1CNc1ccccc1	18.7%
CCc1ccc(C(=O)Nc2cc3c(cc2Cl)OCCCO3)cc1	23.5%
COc1ccc(OCC(=O)N2CCN(Cc3ccc4c(c3)OCO4)CC2)cc1	-12.2%
CN(C)CC(O)COc1ccc(-c2ccc(C#N)cc2)cc1 (stereo not shown)	-57.5%
Cc1ccc(NC(=O)CSc2nnc(-c3ccccn3)n2C)cc1	-28.1%
CCOc1ccccc1C1CC(=O)Nc2c1c(=O)n(C)c(=O)n2C (stereo not shown)	7.34%
COCCn1nnnc1C(c1ccccc1OC)N1CCN(C(=O)c2ccco2)CC1 (stereo not shown)	-16.1%
CC(C)CN(CCNC(=O)CC1Oc2ccccc2NC1=O)CC(C)C (stereo not shown)	-27.7%
Cc1cc(C(=O)COC(=O)CN(C)S(=O)(=O)c2ccc(Cl)cc2)c(C)n1Cc1cccs1	-5.54%
CCOc1cc(CNCCCN2CCOCC2)ccc1OCC(=O)Nc1cccc2ccccc12.Cl	-7.77%
Cc1ccccc1CN1[C@@H]2c3ccccc3C[C@@H]2OCCS1(=O)=O	-3.4%
CCOc1ccc(S(=O)(=O)N2CCN(CC(O)COc3cccc([N+](=O)[O-])c3)CC2)cc1 (stereo not shown)	-65.5%
O=C(Cn1nc(CNc2ccc(Cl)cc2)[n+]2c1CCCCC2)c1ccc(Br)cc1.[Br-]	-61.6%
CC(=O)N1CCC(N2CCN(c3ccccc3F)CC2)CC1	0.444%
c1ccc(Nc2nc(N3CCCCC3)nc(N3CCCCC3)n2)cc1	-4.68%
CCOc1ccc(N(C(=O)c2cnsn2)C(C(=O)NC2CCCCC2)c2ccncc2)cc1 (stereo not shown)	-69.4%
Cl.NC(=O)C1CCN(C(c2ccccc2F)c2nnnn2Cc2ccco2)CC1 (stereo not shown)	11.1%
COc1cc(NC(=O)Cn2cnc3c(nc4n3CCCCC4)c2=O)cc(OC)c1OC	22.8%
COc1ccc(CCNC(=O)c2c(O)c3ccccc3[nH]c2=O)cc1	15.4%
Cc1cccc(C(=O)N2CCCC(N3CCN(c4ccc(F)cc4)CC3)C2)n1 (stereo not shown)	-48.4%

SMILES	hERG current change (%, negative = inhibition) at 10uM
OCC1(CCc2ccccc2)CCN(Cc2cccn2-c2cccnc2)CC1	-49.4%
CC1(C)CC(=O)C2=C(C1)N(Cc1ccc(F)cc1)C(=O)C2(NC(=O)c1cccnc1)C(F)(F)F (stereo not shown)	-5.55%
O=C(Cc1ncc(C(F)(F)F)cc1Cl)NCc1cccnc1	17.1%
Cn1c(C(=O)NC2CCCCC2)cc2sccc21	-7.87%
CCN(c1ccc(OC)cc1)S(=O)(=O)c1nnc(NC(=O)c2ccccc2Cl)s1	15.5%
OCCN(Cc1ccccc1)Cc1ccc(F)c(F)c1	-14.9%
O=C(COc1ccc(S(=O)(=O)N2CCOCC2)cc1)Nc1ccc(Cl)c(C(F)(F)F)c1	-13.1%
COc1ccc(N2CCN(C(=O)C3CC(=O)N(c4ccc(C)cc4)C3)CC2)cc1 (stereo not shown)	-35.1%
O=C(CN(C(=O)Cn1nnc(-c2cccs2)n1)c1ccc2c(c1)OCCO2)NC1CCCCC1	-13.2%
CC(=O)Nc1ccc(N(C(=O)Cc2cccs2)C(C(=O)NC2CCCC2)c2ccncc2)cc1 (stereo not shown)	9.17%
Cc1ccc(N2C(=O)NC(=O)C(CCc3ccccn3)(Cc3ccc(F)cc3)C2=O)cc1 (stereo not shown)	12.9%
COc1ccc(Br)cc1CN(C)CC(=O)NCCc1ccccc1.O=C(O)C(=O)O	-14.7%
COc1ccc(-c2c[n+]3c(n2-c2ccc(C)cc2)CCCCC3)cc1.[Br-]	-48.2%
CC(=O)N1CCN(c2ccc([N+](=O)[O-])c(-n3nc(C)cc3C)c2)CC1	-51.9%
O=C1CC(c2ccccc2)c2ccccc21 (stereo not shown)	8.78%
CCOC(=O)c1cc2ccccc2nc1C	5.32%
CC(/C=N/Nc1nnc(C)c(=O)[nH]1)=C\c1ccccc1	-10.5%
COc1cc(Cn2c(=O)c3c(OC)c(C)cnc3n(C)c2=O)cc(OC)c1	14.1%
Cc1ccc(OCC(O)CN2CCN(CC(O)COc3ccc(C)cc3)CC2)cc1 (stereo not shown)	-63.9%
NC(=O)COC(=O)c1ccccc1OCc1ccccc1	18.3%
CC(=O)N1CCc2cc(S(=O)(=O)CCC(=O)Nc3ccccc3F)ccc21	13.3%

SMILES	hERG current change (%, negative = inhibition) at 10uM
Cc1ccc(NC(=S)N(CCN(C)C)Cc2cc3cccc(C)c3[nH]c2=O)cc1	-55.6%
O=C(O)c1cccc(NC2=Nc3cccc4cccc2c34)c1	14.3%
CN(C)S(=O)(=O)c1cccc(NC(=O)c2cncc(Br)c2)c1	-3.39%
CC(=O)NCCNC(=O)c1cccc(NS(=O)(=O)c2ccc3c(c2)OCCO3)c1	-2.65%
COc1cccc(NC(=O)CSc2nc3scc(C)c3c(=O)[nH]2)c1	10.5%
COc1ccc(-c2csc(NC(=O)c3ccc(OCC(=O)N4CCOCC4)c(OC)c3)n2)cc1	-48%
COCCNC(=O)CN1N=C(c2ccc(C)cc2)CCC1=O	-47.9%
CC(C)NC(=O)C1CCN(C(=O)c2cc3sccc3n2Cc2ccc(F)cc2)CC1	-3.2%
Cc1ccc(NC(=O)NCc2ccc3c(c2)OCO3)cc1	5.69%
Cc1ccsc1C(=O)N1CCC(CO)(Cc2ccccc2)CC1	17.6%
COCCn1nnnc1C(c1cccc(C#N)c1)N1CCCCCC1.Cl (stereo not shown)	-56.6%
CC1(C)CC(=O)C(C=NCCN2CCN(C(=S)Nc3ccc(F)cc3)CC2)=C(O)C1	-27.8%
Cl.NC1C=CC=C(C(=O)O)C1 (stereo not shown)	3.23%
CCOc1cccc(OCCCCN2CCCCC2)c1	-38.1%
Cc1ccc2c(c1)C(c1ccccc1)N(C(=O)c1ccccc1)CC(=O)N2 (stereo not shown)	-7.17%
CCN(Cc1ccccc1)C(=O)c1ccc(N(C)S(=O)(=O)c2ccc(C)cc2)cc1	-38.7%
CC1N=C2c3ccccc3N=C(SCc3cc(=O)n4cc(Cl)ccc4n3)N2C1=O (stereo not shown)	-63.6%
CN1CCN(C(=O)/C(=C\c2cccc([N+](=O)[O-])c2)NC(=O)c2cccs2)CC1	-25.4%
CCOc1ccc(CNC(=O)C2CCN(c3nn4c(=O)cc(C)nc4s3)CC2)cc1	-45.8%
O=C(CNC(=O)C1COc2ccccc2O1)N/N=C\c1ccc(Cl)cc1 (stereo not shown)	-69.4%
Cc1nonc1OCCCNc1ccc([N+](=O)[O-])cc1Cl	9.59%

SMILES	hERG current change (%, negative = inhibition) at 10uM
c1ccc2c(NCCCN3CCOCC3)c3ccccc3nc2c1	-66.6%
Cc1ccc2nccc(C(=O)N3CCCC(N4CCN(c5ccc(F)cc5)CC4)C3)c2c1 (stereo not shown)	-48.5%
CCN(CC)CCNC(=O)c1cn(CC)c2ccc(S(=O)(=O)N(C)C)cc2c1=O	11.1%
NS(=O)(=O)c1cc(C(=O)O)cc(N2CCCC2)c1Oc1ccccc1	0.0774%
Cn1c(SCC(=O)OCc2ccccc2)nnc1-c1ccco1	0.0583%
O=C(Cn1cccc1C(=O)c1ccccc1)NCCN1CCOCC1	-2.26%
OCC1(Cc2ccc(Cl)cc2)CCN(CC2CC=CCC2)CC1 (stereo not shown)	-76.7%
O=C(Nn1c(C2CCCCC2)nc2ccccc2c1=O)c1ccc(Cl)c([N+](=O)[O-])c1	-9.26%
CCN1CCN(c2nc(N)c([N+](=O)[O-])c(Nc3ccc(C)c(C)c3)n2)CC1	-6.91%
CC(C)=C1C2CCC1C1C(=O)N(c3nc(-c4ccccc4)c(C)s3)C(=O)C21 (stereo not shown)	-2.93%
Cc1ccc(C(=O)NNC(=O)CSc2nnc(-c3ccncc3)n2C)cc1	24.9%
CCCC(=O)N/C(N)=N/c1nc(C)c2cc(C)ccc2n1	-23.8%
COc1ccc(CNC(=O)C2CCN(c3nn4c(=O)cc(C)nc4s3)CC2)cc1	-4.51%
O=C(CN1C(=O)C2C3C=CC(C4CC34)C2C1=O)Oc1ccccc1 (stereo not shown)	0.512%
COc1ccc(C2CC(c3ccccc3)Nc3nc(NC(=O)c4cccs4)nn32)cc1 (stereo not shown)	-52%
CCn1c(CNC(=O)c2ccccc2Br)nnc1SCC(=O)NC1=NCCS1	27.9%
CCOc1cccc(C(=O)Nc2ccc3c(c2)OCCO3)c1	3.35%
COc1ccc(NC(=O)C2CCCN(c3nccc(C)n3)C2)cc1 (stereo not shown)	-3.13%
COc1ccccc1OCCSc1ncnc2nc[nH]c12	4.63%
